We go through 4 molecules from PubChem BioAssay (NCATS).

SMILES strings stand for the structures. Inconclusive results are not listed. A call without a number means that no potency is given here. Active and inactive are the calls of the source. The call rests on the fitted dose curve; in most records, active means well fitted cell-killing curve with a large enough effect; inconclusive means small, poorly fitted or top-dose-only effect; inactive means flat fitted curve, though single readings scatter.

A short description of the first assay: OV-SAHO Cancer Cell Toxicity qHTS against the NCATS CANVASS Library (AID 1347348). Further: nearly all actives have a fitted effect of over 55% in size. The conditions noted are these: OV-SAHO viability, CellTiter-Glo luminescence, 72 h; series mostly up to 38.3 µM. Summed up: (§1)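 Toxicity is measured over 72 h of compound exposure at 37 degrees C under 5% CO2. Each well holds 1000 cells, pre-incubated for 4 hours before dosing across an 11-point range. CellTiter-Glo luminescence gives viability.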
For `CC(C)c1ccc2c(c1)CCC1[C@](C)(C(=O)O)CCC[C@]21C` (stereo partly drawn), the call was inactive.

As to `O=C(/C=C/C=C/c1ccc2c(c1)OCO2)N1CCCCC1`, the molecule was called inactive.

On to `C/C(=C\CC/C(C)=C/CC[C@]1(C)CCc2cc(O)cc(C)c2O1)CC/C=C(\C)C(=O)O`, for which the call was inactive.

On to `CC(=O)O[C@H]1C[C@@]2(C)[C@@H](CC[C@H]3[C@@]4(C)C=CC(=O)[C@@H](C)[C@@H]4[C@H](OC(C)=O)C(=O)[C@@]32C)/C1=C(\CCC=C(C)C)C(=O)O`, for which the call was inactive.

The next assay is described as follows: Panc-1005 Cancer Cell Toxicity qHTS against the NCATS CANVASS Library (AID 1347349). Further: nearly all actives have a fitted effect of over 60% in size. Particulars: Panc-1005 viability, CellTiter-Glo luminescence, 72 h; series mostly up to 38.3 µM. The gist of the method: as §1
On to `CC(C)c1ccc2c(c1)CCC1[C@](C)(C(=O)O)CCC[C@]21C` (stereo partly drawn), for which the call was inactive.

`C/C(=C\CC/C(C)=C/CC[C@]1(C)CCc2cc(O)cc(C)c2O1)CC/C=C(\C)C(=O)O`: the outcome was inactive.

`CC(=O)O[C@H]1C[C@@]2(C)[C@@H](CC[C@H]3[C@@]4(C)C=CC(=O)[C@@H](C)[C@@H]4[C@H](OC(C)=O)C(=O)[C@@]32C)/C1=C(\CCC=C(C)C)C(=O)O`: the call was inactive.

Another assay is described as follows: SW1088 Cancer Cell Toxicity qHTS against the NCATS CANVASS Library (AID 1347350). Further: nearly all actives have a fitted effect of over 75% in size. Further: potency means the concentration at half of the fitted maximal effect. The conditions noted are these: SW1088 viability, CellTiter-Glo luminescence, 72 h; series mostly up to 76 µM. Summed up: as §1
For `CC(C)c1ccc2c(c1)CCC1[C@](C)(C(=O)O)CCC[C@]21C` (stereo partly drawn), the Potency entry is “inactive”.

On to `O=C(/C=C/C=C/c1ccc2c(c1)OCO2)N1CCCCC1`, for which the Potency entry is “inactive”.

Regarding `C/C(=C\CC/C(C)=C/CC[C@]1(C)CCc2cc(O)cc(C)c2O1)CC/C=C(\C)C(=O)O`, the Potency was 18.8 µM (active).

A short description of the next assay: U-118MG Cancer Cell Toxicity qHTS against the NCATS CANVASS Library (AID 1347351). Particulars: U-118MG viability, CellTiter-Glo luminescence, 72 h; series mostly up to 76 µM. Summed up:
as §1
With `CC(C)c1ccc2c(c1)CCC1[C@](C)(C(=O)O)CCC[C@]21C` (stereo partly drawn), the result was inactive.

`O=C(/C=C/C=C/c1ccc2c(c1)OCO2)N1CCCCC1`: the molecule was called inactive.

With `C/C(=C\CC/C(C)=C/CC[C@]1(C)CCc2cc(O)cc(C)c2O1)CC/C=C(\C)C(=O)O`, the outcome was inactive.

Turning to `CC(=O)O[C@H]1C[C@@]2(C)[C@@H](CC[C@H]3[C@@]4(C)C=CC(=O)[C@@H](C)[C@@H]4[C@H](OC(C)=O)C(=O)[C@@]32C)/C1=C(\CCC=C(C)C)C(=O)O`, the molecule was called inactive.

Another assay in a line: COV-362 Cancer Cell Toxicity qHTS against the NCATS CANVASS Library (AID 1347352). Particulars: COV-362 viability, CellTiter-Glo luminescence, 72 h; series mostly up to 38.3 µM. The gist of the method:
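Cells at 1000/well were given compound 4 h after plating in an 11-point series. Viability was read by CellTiter-Glo luminescence after 72 h at 37 degrees C.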
With `CC(C)c1ccc2c(c1)CCC1[C@](C)(C(=O)O)CCC[C@]21C` (stereo partly drawn), the molecule was called inactive.

`O=C(/C=C/C=C/c1ccc2c(c1)OCO2)N1CCCCC1`: the molecule was classed as inactive.

On to `C/C(=C\CC/C(C)=C/CC[C@]1(C)CCc2cc(O)cc(C)c2O1)CC/C=C(\C)C(=O)O`, for which the call was inactive.

On to `CC(=O)O[C@H]1C[C@@]2(C)[C@@H](CC[C@H]3[C@@]4(C)C=CC(=O)[C@@H](C)[C@@H]4[C@H](OC(C)=O)C(=O)[C@@]32C)/C1=C(\CCC=C(C)C)C(=O)O`, for which the result was inactive.
